Our source for the outcome and AC50 values is PubChem BioAssay (EPA / NIEHS).

Experiment [1] in a line: TOX21_p53_BLA_p2_viability: Viability Assessment in the Tox21 HCT-116 p53 Agonism Beta-lactamase Assay, Phase 2 (AID 2283591).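 Note: compound exposure lasted 16 h at 37 °C; actives lower the ATP signal meaning cytotoxicity.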 Put shortly:
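HCT116 p53-bla cells, 4000/well, dosed after 5 h plating (217-fold dilution of DMSO stocks) and incubated 16 h at 37C. Viability taken as cellular ATP by CellTiter-Glo luminescence after 30 min RT; signal loss marks cytotoxicity.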

Experiment [2] addresses Cellular tumor antigen p53 (Homo sapiens) (UniProt P04637). Put plainly: TOX21_p53_BLA_p2_ratio: Tox21 HCT-116 p53 Agonism Beta-lactamase Assay, Ratio, Phase 2 (AID 2283592). The method, boiled down:
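Cleaved-to-uncleaved substrate ratio (460 vs 530 nm) measured in HCT116 cells with an inducible beta-lactamase reporter linked to p53 activity. Compounds incubated 16 h at 37C before 2 h room-temperature CCF4-AM loading.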

Experiment [3] is described as follows: TOX21_p53_BLA_p3_viability: Viability Assessment in the Tox21 HCT-116 p53 Agonism Beta-lactamase Assay, Phase 3 (AID 2283593).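 Note: cells exposed to compound for 16 h before reading.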 The method, boiled down:
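HCT116 cells, 4000/well, dosed 5 h after plating by pin transfer (217-fold dilution from DMSO stock) and incubated 16 h at 37C, 5% CO2. Viability read as ATP luminescence with CellTiter-Glo after 30 min at room temperature.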

Experiment [4] deals with Cellular tumor antigen p53 (Homo sapiens) (UniProt P04637). Put plainly: TOX21_p53_BLA_p3_ratio: Tox21 HCT-116 p53 Agonism Beta-lactamase Assay, Ratio, Phase 3 (AID 2283596). Put shortly:
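Cells were seeded at 4000/well, rested 5 h at 37C, then dosed with DMSO compound solutions (217-fold dilution) for 16 h. CCF4-AM substrate was loaded for 2 h at room temperature, and the 460/530 nm emission ratio was fitted for gain of signal versus DMSO.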

The nature of experiment [5]: TOX21_p53_BLA_p4_viability: Viability Assessment in the Tox21 HCT-116 p53 Agonism Beta-lactamase Assay, Phase 4 (AID 2283597).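 Note: hits lower the luminescence signal meaning cytotoxicity.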 The method, boiled down:
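Viability is taken as cellular ATP: after 16 h compound exposure of HCT116 cells and a 2 h room-temperature CCF4-AM substrate step, CellTiter-Glo reagent is added and luminescence is measured 30 min later.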

Experiment [6] addresses Cellular tumor antigen p53 (Homo sapiens) (UniProt P04637). Put plainly: TOX21_p53_BLA_p5_ratio: Tox21 HCT-116 p53 Agonism Beta-lactamase Assay, Ratio, Phase 5 (AID 2283599). The method, boiled down: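 HCT-116 p53-bla cells (4000/well) plated 5 h, dosed with compound (217-fold DMSO dilution) for 16 h at 37 C; CCF4-AM substrate 2 h at room temperature. Activity is the 460/530 nm emission ratio (405 nm excitation), fitted in gain-of-signal direction versus DMSO.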

Experiment [7] can be described thus: TOX21_p53_BLA_p5_viability: Viability Assessment in the Tox21 HCT-116 p53 Agonism Beta-lactamase Assay, Phase 5 (AID 2283600). Put shortly: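 Viability is taken from cellular ATP content, measured by luciferase luminescence in the same wells after the beta-lactamase ratio read. Cells are seeded at 4000 per well and exposed to DMSO-dissolved compounds, diluted 217-fold, for 16 h.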

For experiment [8], the target named is Cellular tumor antigen p53 (Homo sapiens) (UniProt P04637). Put plainly: TOX21_p53_BLA_p4_ratio: Tox21 HCT-116 p53 Agonism Beta-lactamase Assay, Ratio, Phase 4 (AID 2283601). The method, boiled down:
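HCT-116 p53 beta-lactamase reporter cells (4000/well) preincubated 5 h, then compound (217-fold dilution of DMSO stock) for 16 h at 37C. CCF4-AM substrate added 2 h at room temperature; 460/530 nm emission ratio fitted upward versus DMSO.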

Experiment [9] can be described thus: CCTE_Harrill_HTTr_Viability_MCF7: CCTE's 6-hour Cell Viability Assessment for the High-Throughput Transcriptomics (HTTr) Platform, in MCF-7 cells cultured in DMEM + 10% fetal bovine serum, Harrill Lab (AID 2284010; active = hit-call score of the fitted dose curve at least 0.9, where 1 is the maximum; inactive = score below 0.9). The method, boiled down: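 PI exclusion, high-content imaging; 8-pt dilution series, 6 h exposure; bidirectional fit vs DMSO (neg. ctrl/baseline); gain of signal = loss of membrane integrity.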

The nature of experiment [10]: CCTE_Harrill_HTTr_Apoptosis_MCF7: CCTE's 6-hour Apoptosis Assessment for the High-Throughput Transcriptomics (HTTr) Platform, in MCF-7 cells cultured in DMEM + 10% fetal bovine serum, Harrill Lab (AID 2284011; active = hit-call score of the fitted dose curve at least 0.9, where 1 is the maximum; inactive = score below 0.9). Put shortly: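 Cells are dosed with test chemicals at eight concentrations and imaged 6 hours later for caspase-3/7 activity using a green fluorogenic detection reagent. Activity is fitted in both directions against DMSO controls.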

Experiment [11] in a line: ACEA_ER_AUC_viability: ACEA Biosciences xCELLigence Real-Time Cell Analysis on Estrogen Receptor Agonism for Viability (AID 2283782).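 Note: hit means loss of impedance signal meaning reduced cell growth or viability.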 Put shortly:
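Read-out: real-time electrical impedance (RT-CES) area under curve, loss of signal taken as reduced viability, normalized to DMSO baseline. T-47D cells, charcoal-stripped serum medium, compounds up to 100 uM final, continuous exposure, 80 h.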

Inconclusive results are not listed. The source made the active and inactive calls. Rule for the calls, unless noted: active = hit-call score of the fitted dose curve at least 0.9, where 1 is the maximum; inconclusive = response in the unintended direction; inactive = score below 0.9.

Sequence of Cellular tumor antigen p53 (Homo sapiens) (P04637 whole entry, looked up): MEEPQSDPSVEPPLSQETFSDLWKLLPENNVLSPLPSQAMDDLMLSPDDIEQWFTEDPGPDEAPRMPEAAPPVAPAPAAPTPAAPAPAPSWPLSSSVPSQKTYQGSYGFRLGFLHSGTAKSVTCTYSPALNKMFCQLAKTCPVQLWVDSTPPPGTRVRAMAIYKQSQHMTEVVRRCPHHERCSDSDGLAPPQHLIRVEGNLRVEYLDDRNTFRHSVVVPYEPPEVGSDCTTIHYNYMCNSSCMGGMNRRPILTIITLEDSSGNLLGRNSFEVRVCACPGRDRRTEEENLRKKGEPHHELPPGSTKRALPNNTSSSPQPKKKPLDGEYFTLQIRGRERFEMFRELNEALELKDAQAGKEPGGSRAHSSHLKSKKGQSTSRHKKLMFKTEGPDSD

As for `CCCC(C)(COC(N)=O)COC(=O)NC(C)C` (configuration not stated), the compound was called inactive in experiment [1], in [2], in [3], in experiment [4], in [5] and in experiment [6]. Moreover, the compound was classed as inactive in [7], in [8], in experiment [9] and in experiment [10].

The term AC50 denotes the midpoint of the concentration-response curve, whichever way the signal moves. Consider `Nc1ccccc1C(=O)OCC=Cc1ccccc1`, for which the half-maximal activity concentration (AC50) in experiment [1] is 66.3 µM (active). Besides, the result in [2], in [3], in [4], in experiment [5], in experiment [6] and in experiment [8] was inactive.

For `OCCSCSCCO`, the call in experiment [1], in experiment [2], in experiment [3], in [4], in [6] and in [7] was inactive. Moreover, the result in experiment [8] was inactive.

Take `CCOP(=S)(OCC)Oc1cnc2ccccc2n1`: the compound was classed as inactive in [1], in [2], in [3], in [4], in [6] and in experiment [7]. Also, the compound was classed as inactive in experiment [11], in [9] and in experiment [10].

Consider `CC(C)[N+](C)(CCC(C(N)=O)(c1ccccc1)c1ccccc1)C(C)C`, for which the outcome in experiment [1], in experiment [2], in experiment [3], in experiment [4], in experiment [6] and in [7] was inactive. Besides, the result in experiment [8] was inactive.

Take `NC1(c2ccccc2)CCCCC1`: the call in experiment [1], in [2], in experiment [3], in experiment [4], in [6] and in experiment [7] was inactive. In experiment [8], the outcome was inactive.

As to `O=c1[nH]oc2c1CCNC2`, the call in experiment [1], in experiment [2], in [3], in [4], in experiment [6] and in experiment [8] was inactive.

Consider `N#CC1(N=NC2(C#N)CCCCC2)CCCCC1`, for which the result in experiment [1], in [2], in experiment [3], in experiment [4], in [6] and in experiment [8] was inactive.

For `O=[N+]([O-])C(Br)Br`, the compound was classed as inactive in experiment [1], in experiment [2], in experiment [3], in [4], in [6] and in [8].

For the compound `NC(=O)CN1CCCC1=O`, the call in [1], in [2], in experiment [3], in experiment [4], in [6] and in [8] was inactive.

Consider `Clc1ccccc1-c1ccccc1Cl`, for which the outcome in experiment [1], in experiment [2], in [4], in experiment [6] and in experiment [8] was inactive. For the same compound, the concentration at half-maximal activity (AC50) in [3] was 62.2 µM (active).
